From PubChem BioAssay (NCATS) come the findings set out here.

What all share (experiment): qHTS profiling for inhibitors of Plasmodium falciparum proliferation (AID 504749); also: nearly all actives have a fitted effect of over 60% in size
Common to all, as to conditions: P. falciparum in erythrocytes, SYBR Green DNA, 72 h; series mostly up to 28.7 µM
On the technique in general: In qHTS, concentration-response curves come from the screen itself.

The subject of experiment [1] is JCK. Summed up:
(§1)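 Infected RBCs, 0.3% parasitemia/2.5% Hct final; cpd 72 h, 37 C, 5% CO2; lysis buffer with saponin/triton/SYBR Green I, o/n RT dark; FI 485/535; norm. to artemisinin (0.29 uM) and DMSO.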

Experiment [2] has as its system N140. An outline of the steps: as §1
Experiment [3] has as its system P93_24. An outline of the steps: as §1
Experiment [4] deals with P94_40. An outline of the steps: as §1
Experiment [5] concerns PAD. Summed up:
as §1

The test system of experiment [6] is PC15. Summed up:
as §1

Experiment [7] deals with PC26. An outline of the steps: as §1
Experiment [8] concerns PC49. Summed up: as §1
Experiment [9] relates to SC27B. An outline of the steps:
as §1

In experiment [10] the test system is TAB109. An outline of the steps:
as §1

SMILES strings stand for the structures. Records with an inconclusive call do not appear. The source made the active and inactive calls. Calls follow the shape of the dose curve; as a rule, active = well fitted inhibition curve with a large enough effect; inconclusive = small, poorly fitted or top-dose-only effect; inactive = flat fitted curve, though single readings scatter.
Potency is read from the fitted curve at half-maximal effect.

With `O=C(O)CCCCC(=O)O`, the Potency entry in experiment [1], in [2], in [3], in experiment [4], in [5] and in experiment [6] was “inactive” in each case. Moreover, the Potency entry in experiment [7], in [8], in experiment [9] and in experiment [10] was “inactive” throughout.

Regarding `COc1cc(C(=S)N2CCOCC2)cc(OC)c1OC`, the Potency result in experiment [1], in experiment [2], in [3], in [4], in experiment [5] and in experiment [6] was “inactive” each time. The Potency result in experiment [7], in experiment [8], in experiment [9] and in experiment [10] was “inactive” throughout.

Take `NCCc1ccn[nH]1`: the Potency entry in experiment [1], in experiment [2], in [3], in [4], in [5] and in experiment [6] was “inactive” each time. Moreover, the Potency result in experiment [7], in experiment [8], in experiment [9] and in experiment [10] was “inactive” in each case.

Turning to `Nc1ccc(/C=C/c2ccc(N)cc2S(=O)(=O)O)c(S(=O)(=O)O)c1`, the Potency entry in experiment [1], in experiment [2], in [3], in experiment [4], in experiment [5] and in [6] was “inactive” in each case. Further, the Potency entry in experiment [7], in experiment [8], in experiment [9] and in experiment [10] was “inactive” in each case.

On to `NC(=NCCCCCCN=C(N)/N=C(\N)Nc1ccc(Cl)cc1)/N=C(\N)Nc1ccc(Cl)cc1`, for which the Potency is 3.98 µM (active) in experiment [1]; 0.004 µM (active) in experiment [2]; 1 µM (active) in [3]; 3.55 µM (active) in [4]; 3.16 µM (active) in [5]; 2 µM (active) in experiment [6]. Further, the Potency in experiment [7] was 3.79 µM (active); in [8] it was 3.16 µM (active); in experiment [9] it was 0.891 µM (active); in experiment [10], 3.98 µM (active).

Consider `Cc1c(F)c(N2CCNC(C)C2)cc2c1c(=O)c(C(=O)O)cn2C1CC1` (stereo not given), for which the Potency entry in [1], in experiment [2], in [3], in experiment [4], in [5] and in [6] was “inactive” throughout. In addition, the Potency result in experiment [7], in experiment [8], in experiment [9] and in experiment [10] was “inactive” each time.

As for `CCCCOc1cc(C(=O)NCCN(CC)CC)c2ccccc2n1`, the Potency result in [1], in experiment [2], in experiment [3], in [4], in [5] and in experiment [6] was “inactive” throughout. Also, the Potency result in [7], in [8], in [9] and in [10] was “inactive” each time.

Regarding `CC(C)(Oc1ccc(Cl)cc1)C(=O)O`, the Potency entry in experiment [1], in experiment [2], in [3], in experiment [4], in experiment [5] and in experiment [6] was “inactive” throughout. Also, the Potency result in experiment [7], in [8], in experiment [9] and in experiment [10] was “inactive” throughout.

Take `CCOc1ccc2nc3cc(N)ccc3c(N)c2c1`: the Potency in experiment [1] was 10 µM (active); in experiment [2], 10 µM (active); in [3], 3.55 µM (active); in [4], 5.62 µM (active); in [5] it was 7.08 µM (active); in experiment [6] it was 10 µM (active). For the same compound, the Potency was 7.94 µM (active) in experiment [8], 7.94 µM (active) in experiment [9] and 3.98 µM (active) in experiment [10].

Turning to `COc1ccc(CCN2CCC(Nc3nc4ccccc4n3Cc3ccc(F)cc3)CC2)cc1`, the Potency is 6.31 µM (active) in experiment [1]; 3.55 µM (active) in experiment [2]; 2.82 µM (active) in experiment [3]; 3.16 µM (active) in experiment [4]; 3.98 µM (active) in experiment [5]; 6.31 µM (active) in experiment [6]. For the same compound, the Potency in experiment [7] was 6.75 µM (active); in [8], 4.47 µM (active); in experiment [9] it was 3.98 µM (active); in experiment [10] it was 2.51 µM (active).

Turning to `Oc1ccc(Cl)cc1Sc1cc(Cl)ccc1O`, the Potency entry in experiment [1], in [2], in experiment [3], in [4], in experiment [5] and in [6] was “inactive” in each case. Moreover, the Potency entry in experiment [7], in [8] and in experiment [10] was “inactive” in each case.

`CC(O)(P(=O)(O)O)P(=O)(O)O`: the Potency result in experiment [1], in [2], in experiment [3], in experiment [4], in [5] and in experiment [6] was “inactive” each time. Besides, the Potency entry in [7], in [8], in experiment [9] and in experiment [10] was “inactive” each time.

In the case of `COc1cc2c(cc1OC)C(=O)C(CC1CCN(Cc3ccccc3)CC1)C2` (stereo not given), the Potency entry in experiment [1], in experiment [2], in experiment [3], in [4], in experiment [5] and in [6] was “inactive” throughout. Moreover, the Potency entry in [7], in experiment [8], in experiment [9] and in [10] was “inactive” throughout.

Turning to `CN=C(NC#N)Nc1ccc(C2=NNC(=O)CC2C)cc1` (stereo not given), in experiment [7], the Potency result was “inactive”.

Turning to `CC(=O)N/N=C/c1ccc([N+](=O)[O-])o1`, the results for the Potency in experiment [2] and in [10] were 12.6 µM (active) and 6.31 µM (active), respectively. The Potency result in [7] and in experiment [8] was “inactive” throughout.

With `CC(=O)OCC(=O)[C@@]1(OC(C)=O)[C@@H](C)C[C@H]2[C@@H]3C[C@H](F)C4=CC(=O)C=C[C@]4(C)[C@@]3(F)[C@@H](O)C[C@@]21C`, the Potency result in [1], in experiment [6], in experiment [7], in experiment [8], in [9] and in experiment [10] was “inactive” in each case.

As for `CNCCC=C1c2ccccc2CCc2ccccc21`, the Potency in experiment [2] was 7.08 µM (active).

Turning to `CN(C)CCOc1ccccc1Cc1ccccc1`, the Potency in experiment [2] was 4.47 µM (active); in experiment [8], 2.51 µM (active); in [10], 3.16 µM (active).

As to `COc1c(C)c2c(c(O)c1C/C=C(\C)CCC(=O)O)C(=O)OC2`, the Potency in [2] was 3.16 µM (active); in experiment [3] it was 2.82 µM (active); in [4], 3.16 µM (active); in [5] it was 3.16 µM (active); in [9] it was 2.24 µM (active); in experiment [10] it was 2.82 µM (active). Moreover, the Potency entry in experiment [6] and in [8] was “inactive” in each case.

Consider `Oc1ccc(O)cc1`, for which the Potency result in experiment [1], in [5], in experiment [6], in [8], in experiment [9] and in [10] was “inactive” each time.

Regarding `OC(CCN1CCCCC1)(c1ccccc1)c1ccccc1`, the Potency in experiment [4] was 10 µM (active).

In the case of `CN(C)C(=S)SC(=S)N(C)C`, the Potency was 11.2 µM (active) in experiment [2], 8.91 µM (active) in [3], 11.2 µM (active) in experiment [4] and 5.01 µM (active) in experiment [5].

With `CN(C)CC/C=C1\c2ccccc2Sc2ccc(Cl)cc21`, the Potency was 12.6 µM (active) in [2], 10 µM (active) in experiment [4], 11.2 µM (active) in experiment [6] and 11.2 µM (active) in experiment [8].

On to `CC(C)NC[C@@H](O)COc1cccc2ccccc12`, for which the Potency in experiment [2] was 12.6 µM (active); in experiment [4], 12.6 µM (active); in experiment [6] it was 8.91 µM (active); in experiment [10] it was 12.6 µM (active).

In the case of `CN(C)CCCOc1nn(Cc2ccccc2)c2ccccc12`, the Potency entry in experiment [2], in experiment [4], in [5], in experiment [6], in experiment [8] and in experiment [9] was “inactive” throughout. Besides, the Potency result in experiment [10] is “inactive”.

For `Cc1ccc(C(=O)C(C)CN2CCCCC2)cc1` (stereo not given), the Potency result in [1], in experiment [8] and in experiment [9] was “inactive” throughout.

Consider `CC(C)COC(=O)c1ccc(N)cc1`, for which the Potency result in [2], in experiment [3], in experiment [5], in [6], in [7] and in experiment [8] was “inactive” in each case. Moreover, the Potency result in [9] was “inactive”.

Turning to `CCCCCCCCCCCCCCCCCC(=O)OCC(O)CO` (stereo not given), the Potency result in [2], in experiment [4], in experiment [5], in experiment [6], in experiment [7] and in experiment [8] was “inactive” in each case. Further, the Potency result in experiment [9] and in experiment [10] was “inactive” each time.

As for `c1ccc(CNCCNCc2ccccc2)cc1`, the Potency entry in experiment [1] is “inactive”. In addition, in experiment [8], the Potency was 3.55 µM (active).

Consider `O=C(CCCN1CCC(O)(c2ccc(Br)cc2)CC1)c1ccc(F)cc1`, for which the figures for the Potency in [8] and in experiment [10] were 0.398 µM (active) and 3.16 µM (active), respectively. In addition, the Potency entry in [9] is “inactive”.
